What all share (experiment): PBM; 200 nM protein, PBS
Settings in all cases: dsDNA, one strand shown

In assay [1] the target is NKX2-5 (Homo sapiens, UniProt P52952 125-210, R139K).
The target of assay [2] is T1, NKX2-6 (Homo sapiens, UniProt A6NCS4 118-204).
T1 sequence: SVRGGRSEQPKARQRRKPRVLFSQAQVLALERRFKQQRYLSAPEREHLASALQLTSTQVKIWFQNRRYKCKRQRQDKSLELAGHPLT

In assay [3] the target is T2, NKX2-6 (Homo sapiens, UniProt A6NCS4 118-204, F151L).
T2 sequence: T1 sequence with F34L

In assay [4] the target is NKX2-5 (Homo sapiens, UniProt P52952 125-210).
Chain of NKX2-5 (Homo sapiens, UniProt P52952 125-210) (P52952 125-210): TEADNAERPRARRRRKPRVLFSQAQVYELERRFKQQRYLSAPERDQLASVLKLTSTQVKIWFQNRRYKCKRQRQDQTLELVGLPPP
The target of assay [5] is T3, NKX2-6 (Homo sapiens, UniProt A6NCS4 118-204, R150C).
T3 sequence: T1 sequence with R33C

Assay [6] deals with NKX3-2 (Homo sapiens, UniProt P78367 192-278, P234S).
Chain of NKX3-2 (Homo sapiens, UniProt P78367 192-278, P234S) (P78367 192-278 P234S): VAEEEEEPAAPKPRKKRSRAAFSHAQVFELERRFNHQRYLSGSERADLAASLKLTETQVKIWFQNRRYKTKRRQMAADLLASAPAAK
For assay [7], the target named is NKX3-2 (Homo sapiens, UniProt P78367 192-278).
Chain of NKX3-2 (Homo sapiens, UniProt P78367 192-278) (P78367 192-278): as the sequence (P78367 192-278 P234S) above, with S43P counted along it
The target of assay [8] is MSX2 (Homo sapiens, UniProt P35548 130-214, R199I).
Chain of MSX2 (Homo sapiens, UniProt P35548 130-214, R199I) (P35548 130-214 R199I): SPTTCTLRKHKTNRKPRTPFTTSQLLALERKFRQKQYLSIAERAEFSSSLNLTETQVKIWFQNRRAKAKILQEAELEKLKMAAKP
In assay [9] the target is MSX2 (Homo sapiens, UniProt P35548 130-214).
Chain of MSX2 (Homo sapiens, UniProt P35548 130-214) (P35548 130-214): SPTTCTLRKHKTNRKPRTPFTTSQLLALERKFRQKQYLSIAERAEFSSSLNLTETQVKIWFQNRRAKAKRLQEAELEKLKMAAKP
Assay [10] deals with MSX2 (Homo sapiens, UniProt P35548 130-214, F161Y).
Chain of MSX2 (Homo sapiens, UniProt P35548 130-214, F161Y) (P35548 130-214 F161Y): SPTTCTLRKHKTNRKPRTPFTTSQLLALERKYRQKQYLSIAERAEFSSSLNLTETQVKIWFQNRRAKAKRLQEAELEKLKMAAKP

Binding signal data for 24 sequences are collected here from paper PMC11006913.

Numbering of substitutions follows the chain as printed.

Chain of NKX2-5 (Homo sapiens, UniProt P52952 125-210, R139K) (P52952 125-210 R139K): as the sequence (P52952 125-210) above, with R15K counted along it

As to CCAGCAGC, the binding signal in assay [1] is 8.8 upbm affinity estimate (log intensity, higher = more binding, comparable within an allelic series); in assay [2] it was 9.28 upbm affinity estimate (log intensity, higher = more binding, comparable within an allelic series); in assay [3], 9.29 upbm affinity estimate (log intensity, higher = more binding, comparable within an allelic series); in [4], 8.73 upbm affinity estimate (log intensity, higher = more binding, comparable within an allelic series).

On to AAGTGCCT, for which the binding signal in assay [1] is 12.4 upbm affinity estimate (log intensity, higher = more binding, comparable within an allelic series); in assay [5], 11.7 upbm affinity estimate (log intensity, higher = more binding, comparable within an allelic series); in [3], 10.8 upbm affinity estimate (log intensity, higher = more binding, comparable within an allelic series); in assay [6], 12.5 upbm affinity estimate (log intensity, higher = more binding, comparable within an allelic series); in assay [4], 12.3 upbm affinity estimate (log intensity, higher = more binding, comparable within an allelic series); in assay [7] it was 12.6 upbm affinity estimate (log intensity, higher = more binding, comparable within an allelic series).

As for CAGCGTCC, the binding signal in assay [1] is 8.7 upbm affinity estimate (log intensity, higher = more binding, comparable within an allelic series); in assay [5] it was 9.46 upbm affinity estimate (log intensity, higher = more binding, comparable within an allelic series); in [4] it was 8.65 upbm affinity estimate (log intensity, higher = more binding, comparable within an allelic series).

Take AGCCCAGG: the binding signal in assay [1] was 8.68 upbm affinity estimate (log intensity, higher = more binding, comparable within an allelic series); in assay [8], 9.6 upbm affinity estimate (log intensity, higher = more binding, comparable within an allelic series); in assay [9], 9.67 upbm affinity estimate (log intensity, higher = more binding, comparable within an allelic series); in [10], 9.66 upbm affinity estimate (log intensity, higher = more binding, comparable within an allelic series); in [6], 10.1 upbm affinity estimate (log intensity, higher = more binding, comparable within an allelic series); in assay [4] it was 8.63 upbm affinity estimate (log intensity, higher = more binding, comparable within an allelic series). Further, in assay [7], the binding signal is 10.1 upbm affinity estimate (log intensity, higher = more binding, comparable within an allelic series).

For the sequence CCCTAAGA, the binding signal in assay [1] is 10.8 upbm affinity estimate (log intensity, higher = more binding, comparable within an allelic series); in [4], 10.8 upbm affinity estimate (log intensity, higher = more binding, comparable within an allelic series).

Regarding GCAGACCA, the binding signal in assay [1] is 9.14 upbm affinity estimate (log intensity, higher = more binding, comparable within an allelic series); in assay [4], 9.12 upbm affinity estimate (log intensity, higher = more binding, comparable within an allelic series).

For CCCCAACG, the binding signal in [1] was 8.6 upbm affinity estimate (log intensity, higher = more binding, comparable within an allelic series); in [4], 8.67 upbm affinity estimate (log intensity, higher = more binding, comparable within an allelic series).

Regarding ACTAGTAC, the binding signal was 10.7 upbm affinity estimate (log intensity, higher = more binding, comparable within an allelic series) in assay [1] and 10.7 upbm affinity estimate (log intensity, higher = more binding, comparable within an allelic series) in assay [4].

In the case of AGCCACTC, the binding signal was 11.6 upbm affinity estimate (log intensity, higher = more binding, comparable within an allelic series) in [1] and 11.5 upbm affinity estimate (log intensity, higher = more binding, comparable within an allelic series) in [4].

For the sequence AAGTGAGT, the binding signal is 11.4 upbm affinity estimate (log intensity, higher = more binding, comparable within an allelic series) in assay [1] and 11.4 upbm affinity estimate (log intensity, higher = more binding, comparable within an allelic series) in assay [4].

On to AATCTTGA, for which the binding signal in assay [1] is 10.5 upbm affinity estimate (log intensity, higher = more binding, comparable within an allelic series); in [4], 10.5 upbm affinity estimate (log intensity, higher = more binding, comparable within an allelic series).

On to ACGTCCCG, for which the binding signal in assay [1] was 8.76 upbm affinity estimate (log intensity, higher = more binding, comparable within an allelic series); in [4], 8.79 upbm affinity estimate (log intensity, higher = more binding, comparable within an allelic series).

On to ATAAGCGG, for which the binding signal is 10.3 upbm affinity estimate (log intensity, higher = more binding, comparable within an allelic series) in assay [1] and 10.3 upbm affinity estimate (log intensity, higher = more binding, comparable within an allelic series) in assay [4].

Turning to ACCGGAGC, the binding signal was 8.8 upbm affinity estimate (log intensity, higher = more binding, comparable within an allelic series) in assay [1] and 8.81 upbm affinity estimate (log intensity, higher = more binding, comparable within an allelic series) in assay [4].

Regarding CTAGTACA, the binding signal in assay [1] was 10.5 upbm affinity estimate (log intensity, higher = more binding, comparable within an allelic series); in assay [4] it was 10.6 upbm affinity estimate (log intensity, higher = more binding, comparable within an allelic series).

Regarding TATGAAGA, the binding signal in [1] was 10.8 upbm affinity estimate (log intensity, higher = more binding, comparable within an allelic series); in assay [4], 10.7 upbm affinity estimate (log intensity, higher = more binding, comparable within an allelic series).

In the case of ATAAGTGA, the binding signal was 12.2 upbm affinity estimate (log intensity, higher = more binding, comparable within an allelic series) in assay [1] and 12 upbm affinity estimate (log intensity, higher = more binding, comparable within an allelic series) in assay [4].

Consider AGTACTCG, for which the binding signal in assay [1] was 11.5 upbm affinity estimate (log intensity, higher = more binding, comparable within an allelic series); in assay [4], 11.3 upbm affinity estimate (log intensity, higher = more binding, comparable within an allelic series).

For the sequence TGCGCGCA, the binding signal in assay [1] is 9.19 upbm affinity estimate (log intensity, higher = more binding, comparable within an allelic series); in assay [4], 9.1 upbm affinity estimate (log intensity, higher = more binding, comparable within an allelic series).

For CGGGTGGC, the binding signal in assay [1] is 8.45 upbm affinity estimate (log intensity, higher = more binding, comparable within an allelic series); in assay [4] it was 8.57 upbm affinity estimate (log intensity, higher = more binding, comparable within an allelic series).

For the sequence CACAAGAG, the binding signal in [1] was 11.1 upbm affinity estimate (log intensity, higher = more binding, comparable within an allelic series); in [4], 11 upbm affinity estimate (log intensity, higher = more binding, comparable within an allelic series).

Take ATACTCCA: the binding signal is 10.6 upbm affinity estimate (log intensity, higher = more binding, comparable within an allelic series) in assay [1] and 10.4 upbm affinity estimate (log intensity, higher = more binding, comparable within an allelic series) in [4].

In the case of CTCTTATC, the binding signal in [1] was 11.5 upbm affinity estimate (log intensity, higher = more binding, comparable within an allelic series); in assay [4] it was 11.4 upbm affinity estimate (log intensity, higher = more binding, comparable within an allelic series).

Consider GCAACGCA, for which the binding signal in assay [1] is 9.03 upbm affinity estimate (log intensity, higher = more binding, comparable within an allelic series); in [4], 8.99 upbm affinity estimate (log intensity, higher = more binding, comparable within an allelic series).
